Results from the supplement of paper PMC10681739.
Over roughly 2,700 sequences, “arbitrary fluorescence units” has its median near 4,100; the highest 2% begin near 54,000. This is one part of a sample in which the highest values are shown more often than they occur.

biological target: T1, ETS1 (UniProt P14921); assay: ETS1 binding intensity (PBM fluorescence) (arbitrary fluorescence units); higher = stronger binding; conditions: ETS1 concentration 10 nM
T1 sequence: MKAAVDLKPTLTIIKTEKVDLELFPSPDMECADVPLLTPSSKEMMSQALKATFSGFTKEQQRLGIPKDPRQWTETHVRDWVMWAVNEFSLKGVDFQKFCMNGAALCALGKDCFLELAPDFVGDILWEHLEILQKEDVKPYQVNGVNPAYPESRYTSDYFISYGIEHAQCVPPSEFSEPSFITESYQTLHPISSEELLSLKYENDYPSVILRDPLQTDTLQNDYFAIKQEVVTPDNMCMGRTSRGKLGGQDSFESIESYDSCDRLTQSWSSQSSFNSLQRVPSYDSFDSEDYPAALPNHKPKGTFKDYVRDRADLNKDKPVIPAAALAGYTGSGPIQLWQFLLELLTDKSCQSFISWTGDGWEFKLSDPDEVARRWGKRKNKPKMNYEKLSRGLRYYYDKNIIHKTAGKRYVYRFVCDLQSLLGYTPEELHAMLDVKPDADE
Procedure: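 gcPBM on wild-type 36-bp genomic probes with two neighbouring ETS1 sites (4-24 bp apart). Recombinant human ETS1 (10 nM) was detected with anti-ETS1 antibody fluorescence. Values are medians over 3 replicate spots. The probes sit in constant array flanks that are not printed.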

Sequence	ETS1 binding intensity
CTGTCACACAGGAAGACCACACAGGAAGACCAGGTG	1320
CAGCTAGGCTTCCTTCTCCTCCCTTCCTGTGCCTCC	1100
TGGCGGAGGCGCCGGAAGTTTTCCGGCTTTCTGCTG	4500
GTTATGATAACGGAACTACAGTTCCTCCAGGATGGA	195
AAGGGAATCTGGGAAATGTAGTTTCCTGCAATCCAG	540
GGTTGGTGATTGGCAGGATCCTGGTATCCGCTAACA	278
TCCACTCTGCGGAAGCCACGTTCATCCTGCCCTGCC	586
TGATTTCCGCTTTCTCCCCAGTGATTGCTTCCTTCA	68300
GAGGGTAACTTCCTGTTTCTGCCTTCCGGGTTTGAG	47100
GTTTTCAGTTGCCTTCCGGTTTCCTGCTGTGATAAC	15800
TATCTCCTTCCTGTGTAGCATTGACTTTCCTGTCAG	14100
ATCTGCAGGATGTAAGAAGAATAGAAGGAAGCTGGG	1930
TGTTATTGGACAACTTCCAGGAAAACATCCTCAAGA	273
ATTTTCGGTCTTCCGGTCAGCCGGAACCACTCACAC	29800
CCCACTTCCGGCAACAAGATAGAGCACTTCCGTCAA	77600
GACACAACTTCCGGCTTCTGGCGGCGGAAGAGGACA	90100
GGGTCTTCCGGCCCTCTCGAAAATCATTTCCGGCAT	22500
GGAGGAGGCGGAGGAAACCCGGAAAAGGGGCCGCGC	382
ACGTCACTTCCGGCGCCGGGGCTCACTTCCTGGTGC	87500
TCAGTGGGCGGAAGAGGTGGCCCCGGATGCTGCGGC	1430
GGCGGCGACGGAAGTGAAGTCACTTCCGGGCTGGGG	21300

Sequence	ETS1 binding intensity
GTCACCACATCCTGAGGCTTCTCATTTCCTTTCTAC	6290
CGGGAGCAGCGGAAGTCATTAACATCCGCGGTTGTG	12500
GTCACTTCCGGCCCCGAGTTCGAGCCGCTTCCGGGT	115000
GGCCGCTTCCGAGCGCCGCCAACCGCTTCCGGGTTC	5250
GCCTTCAATTTCCGTAGGGAACCTTCCTCCCAGTGA	6860
GTCACTTCCGGCGCCCGCCTACACGCACTTCCGTTC	88200
CGCCGGAAGTGGTCGCGGGTCGTTCTGCTTCCTGCC	18000
TTTCTGTCCGTTTCCGACAAACTTCCCGCGCTCTTC	2630
ACCCCCTGGCGGATGCTGTGTGTTTCCTGTGCTTAG	3420
CGGCCTCTTCCGCGAGCCCGCGCGCCGGAAGTGGAA	5440
ACATAAGACATGAGGATGTCTTCCTGACTTGCGTCC	208
CGCCGCCGGAAGTGCCTGGCCTCACTTCCGGTCAGA	37200
GGACTTCCCAACTAGACAGACCAAATGAGGAAGTTG	880
CTTCGCCTTCCGCTGTGAATAATAGCTTCCTGAGGC	10100
TGAAGACGGAAACCTGAGAACACCATTTCCTGTGCT	4470
TGACAAGAGCCGGAACCGTCACTTCCGGCGGCGCGG	24700
CGGCGGAAGGAGCGGGCGGCGTGAGCGCTTCCGCCG	811
TGAATGCTGTCATTTCCGCTTCCGCCTCCTTCTTTC	26500
GGTCCGGAAGGGAGGAGAACACAAGCAGGATATAAC	860
GGCTCACTTCCGGCCTCAGAGCCGCTTCCGGCGCGC	71400
TGCCCTGCCTGCTTCCTCCCTTCCTTTCAACCCCAA	2350

Sequence	ETS1 binding intensity
TTACACTACTTCCGCCGCCTCACTTCCGGTGACGCG	34100
GGGGACCGGAAGCCAGCGGCAACAACTTCCGGCGGG	23100
GCCGCCGCGTACTTCCGGCCGGAAGAAAGGGCGGGC	65400
CCTGAGTTTCCTTGTCTGGAGCTGCAGGATATTTGT	800
TCTACTTCCGGTTTGCCTGTGAATTCTTTCCTGGGC	153000
GGAGCACTTCCGCTGGACGCACGCACTTCCGGCCCC	50800
GCCCACATCCGGCCCCTCCTTGCCCCGGAACCTCCT	70100
AACCAACAACTTACTTCCTTCCGGGTTTGGTGCAGA	5690
CTCAACTTCCGGAGGCGGCAGACTTTTTCCGTCAAG	36700
GCACCGGAAGTGACCGCCTCGCGGCTGCTTCCTCTC	57700
TTCTTGGCCACATCCGTCTCCCGGAACTGCTCCTTC	8980
AGATCGCTGGCTTCCTGTGTTTTTCCTGGACTCAGG	14800
CCATTCATTTCCTGCCTCCCCGAGTTCCGGCTGCGG	35800
CTGCTACAGGAAATCGCTTGTTATTTCCTGTAATGC	10900
GGGAGGCGGAAAGGGGCGGGACCACTTCCGGCCTAG	22100
GAGAACTTCCGGCTGCAGTACAACCATTTCCGGGCT	68300
GCTCCGCCCCCGGAAGCCTCACTTCCGGGCGCGAGC	25300
GCACCAAGGGAAGTGGTTAAAACAGGAAGACCCGCT	919
CTGGGGGTCCGGATGCTTTGCGTTTCCCAGCAGTTG	1230
TGAGGCGGTTTCCTCGGCGCCTTTTCCGGCAGCGGC	1360
